Measured values as given in the supplement of paper PMC3334620.
Over roughly 33,000 sequences, “E-score (-0.5 to 0.5)” has its median near -0.036; the highest 2% begin near 0.37. Only a selection was taken, and the highest values are over-represented in it overall.

Molecular target: T1, Yer064c (UniProt P40041)
T1 sequence: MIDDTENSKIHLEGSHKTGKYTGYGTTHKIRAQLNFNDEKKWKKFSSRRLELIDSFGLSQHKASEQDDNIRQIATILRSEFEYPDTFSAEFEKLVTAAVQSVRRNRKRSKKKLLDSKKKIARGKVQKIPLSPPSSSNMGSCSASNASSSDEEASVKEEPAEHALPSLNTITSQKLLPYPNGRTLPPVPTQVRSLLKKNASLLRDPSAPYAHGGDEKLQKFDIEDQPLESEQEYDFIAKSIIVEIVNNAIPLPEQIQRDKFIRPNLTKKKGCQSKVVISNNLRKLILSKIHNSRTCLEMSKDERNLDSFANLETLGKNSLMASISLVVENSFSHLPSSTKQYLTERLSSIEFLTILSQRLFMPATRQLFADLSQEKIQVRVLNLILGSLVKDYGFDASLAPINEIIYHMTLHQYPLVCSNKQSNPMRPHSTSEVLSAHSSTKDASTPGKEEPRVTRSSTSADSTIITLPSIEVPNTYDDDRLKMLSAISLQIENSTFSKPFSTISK
Test: PBM E-score (8-mer binding enrichment) (E-score (-0.5 to 0.5)); higher = stronger / more preferred TF binding
Conditions: protein concentration: 200 nM; construct: GST-full length
Experimental: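 Universal 'all 10-mer' protein binding microarrays (Agilent AMADID 015681) probed with GST-tagged S. cerevisiae TFs (full-length or DBD) made by in vitro transcription/translation (PURExpress), about 100-200 nM. Bound TF was detected with fluorescent anti-GST. Each ungapped 8-mer (which stands for itself and its reverse complement) is scored by the PBM enrichment score (E-score), a modified Wilcoxon-Mann-Whitney statistic from -0.5 to +0.5, computed with the Universal PBM Analysis Suite. Scale: above 0.35 generally sequence-specific binding.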

Row | Sequence | PBM E-score
1 | AGAGAACA | -0.0209
2 | GGGTATAA | -0.108
3 | CTGGCATA | -0.0817
4 | TAAGACCA | 0.112
5 | TAAAGTCA | 0.413
6 | AAGACTGC | 0.137
7 | AGATGACC | 0.136
8 | AAGACTCT | 0.425
9 | TACGACAA | 0.0113
10 | GAAGTCAC | 0.433
11 | AGTCAAGA | 0.414
12 | AGAAGACC | -0.209
13 | CAGAAGGA | -0.151
14 | CCGCGATA | -0.0471
15 | AATCATCG | 0.439
16 | AATGAGCA | -0.0702
17 | GACTCCTA | 0.443
18 | GAGCCATC | 0.342
19 | AAAAGCCG | -0.213
20 | GTTATGGA | -0.119
21 | AATAATCC | 0.0648
22 | AATCACTG | 0.375
23 | TGGCTAAA | 0.306
24 | CGTGTATA | 0.0534
25 | CTGATTCA | 0.45

Row | Sequence | PBM E-score
26 | ACACTCTG | -0.0556
27 | GCGCGGAC | 0.0396
28 | AATATATC | -0.0361
29 | ACATAGTA | 0.0874
30 | CAATCACG | 0.296
31 | TCATATGA | 0.393
32 | AACTCATC | 0.33
33 | GGACCTAC | -0.132
34 | ATATCCAC | -0.0172
35 | GCAACTAA | 0.0789
36 | CCTTACAG | -0.2
37 | GAAGATCC | -0.181
38 | CGACTAAC | 0.43
39 | AGTGAGTC | 0.474
40 | GCTCGCAC | -0.24
41 | CATGTCTA | 0.205
42 | CCGTAGGC | -0.119
43 | AATCATAG | 0.433
44 | TCCCAGCA | -0.0166
45 | CCTCAGCA | -0.202
46 | CGTGAGTA | 0.323
47 | TATTCAAA | 0.135
48 | ACTCTTCG | 0.213
49 | TAGCCGCA | -0.0712
50 | AAATGACC | -0.0187

Row | Sequence | PBM E-score
51 | AAATGATT | 0.437
52 | CGGACTCC | 0.191
53 | AGAGACTG | 0.0785
54 | GCTAGTCC | 0.0288
55 | ACTGACTC | 0.461
56 | ACCATGAT | 0.217
57 | ATCTCAGA | -0.113
58 | CGGTACAG | -0.12
59 | GACTCGAA | 0.396
60 | CAGTGGTC | 0.0376
61 | AAAATATA | 0.102
62 | ATCACATC | 0.143
63 | ATAGAGTG | 0.00994
64 | AGACTGAA | 0.241
65 | CACTACCC | 0.00286
66 | GGGGAGAC | -0.0271
67 | TAAAGTAA | 0.049
68 | CATGATTC | 0.457
69 | ATTAATCG | 0.269
70 | CTAGAAAC | 0.0516
71 | AGTCAGAA | 0.434
72 | ACGCATCT | -0.0617
73 | AACTCCCA | -0.184
74 | ATGAGTCC | 0.442
75 | CGAGTCAC | 0.477

Row | Sequence | PBM E-score
76 | TCTGGACA | -0.266
77 | TAGTCAAA | 0.417
78 | GGTAATGA | 0.189
79 | GGAACCAA | -0.106
80 | CGTCACAC | -0.155
81 | GACTAATC | 0.439
82 | GTTGACGA | 0.126
83 | AAAAGTCT | 0.0759
84 | AACTATAC | 0.172
85 | ATGACCGA | -0.0163
86 | AATCACAG | 0.359
87 | ACCACGGG | -0.0993
88 | GAGGACCA | -0.0209
89 | GGTCGTAA | -0.0401
90 | AGTCATTC | 0.482
91 | CGACACTA | -0.0389
92 | CTTACTAC | -0.0948
93 | AAAGAGTT | 0.219
94 | ACAGTCGG | 0.181
95 | AGTGAGTG | 0.0771
96 | CCGCAAGC | -0.268
97 | ATACTCAG | 0.214
98 | CCAGATCA | 0.058
99 | ATTAGGCC | 0.00222
100 | ACGAGTCC | 0.289

Row | Sequence | PBM E-score
101 | CCACTCCA | -0.0978
102 | CTCCTCGA | 0.0215
103 | TGACTACA | 0.476
104 | CAATCAGC | 0.317
105 | GAGTCAAA | 0.461
106 | AAGAGTCT | 0.355
107 | ACTGACTA | 0.447
108 | AGAAGAAC | -0.146
109 | GTTAGTGA | 0.171
110 | AATCACCA | 0.374
111 | CCACTCAG | 0.0632
112 | CTAAGTCA | 0.449
113 | ATCGAGCA | -0.149
114 | CGTCACTA | 0.0406
115 | AGCGACCC | -0.196
116 | TATCATAA | 0.0309
117 | GGGATTCA | 0.147
118 | GACTAAAC | 0.435
119 | AAAGAGTA | 0.0885
120 | TACTAAGA | 0.113
121 | CGGCGAGC | -0.108
122 | AGTCTTAC | 0.415
123 | GTTAGTTA | 0.165
124 | ATTGGTCA | 0.0959
125 | CTGGCGCC | -0.331

Row | Sequence | PBM E-score
126 | GATCACGC | 0.18
127 | AGCCATGG | 0.268
128 | GAAGACCC | -0.0698
129 | CCACTAGA | -0.195
130 | AGCGGAAG | -0.191
131 | GGCACCCC | -0.215
132 | CCTTCGCA | -0.293
133 | AGATTGAT | 0.0609
134 | TACTAATA | -0.1
135 | GTTAATTA | 0.0895
136 | AATCCTCG | -0.0311
137 | AGTCATAT | 0.484
138 | CCCTACGA | 0.0187
139 | TCCCAAGA | 0.0948
140 | AGTTGCCA | -0.223
141 | GCATCATA | 0.0926
142 | GCGACTTA | 0.266
143 | ACGCATAT | -0.225
144 | ATTCACCC | 0.0614
145 | ACGCCTAG | -0.133
146 | AAGTGATT | 0.394
147 | CGAGAGTC | 0.421
148 | CGGGAGAC | 0.106
149 | ACGATTCA | 0.298
150 | GACTACCA | 0.413

Row | Sequence | PBM E-score
151 | AATCGCTC | 0.211
152 | CGTCTCCC | -0.223
153 | CGTCGCTA | -0.0862
154 | ACCAGTCA | 0.369
155 | CCATCATA | -0.0232
156 | ATGGTGCC | -0.358
157 | ACACGACC | -0.0158
158 | ACCGAGTC | 0.377
159 | GCGAGCCC | -0.21
160 | CTTGACAA | 0.113
161 | AGGCTACC | -0.0969
162 | GCTCTCCA | -0.226
163 | GTAGCCAA | -0.0169
164 | GTAGTAAA | 0.107
165 | CAAGCCAG | -0.139
166 | ACACATCG | 0.158
167 | CGTGATAA | 0.0558
168 | TACTGATA | 0.0643
169 | GGTGATGA | 0.191
170 | CACTTACC | 0.0118
171 | ATTCAAAT | 0.214
172 | CGAGACTA | 0.37
173 | CCCGTGCC | -0.103
174 | GTGGCATA | -0.194
175 | CACTCCCC | -0.147

Row | Sequence | PBM E-score
176 | CGAGGCTA | -0.0432
177 | ACTCAAAT | 0.294
178 | GGTCATTA | -0.0121
179 | GTGACTGA | 0.447
180 | ATAGTCTG | 0.177
181 | TGCCCCAA | 0.0126
182 | CCAGACTC | 0.206
183 | CCCGGACC | -0.189
184 | GGAAGCCC | -0.374
185 | AAGGTAGA | -0.209
186 | ATCCGTTG | -0.037
187 | ACCAGTCC | -0.0297
188 | GACTTTAC | 0.234
189 | ATCATGAC | 0.369
190 | CATTCGAA | 0.0908
191 | CAGGATAA | -0.208
192 | AGTCACGA | 0.466
193 | ACGATAAC | -0.0162
194 | AGGCATTG | -0.171
195 | CGACTAAA | 0.41
196 | ACGGAGTA | -0.0195
197 | AGACGACC | -0.0204
198 | CATAGTCG | 0.374
199 | TAATCAAA | 0.315
200 | ATTTTGTA | 0.00667

Row | Sequence | PBM E-score
201 | CCGGCTTA | -0.221
202 | CGTCAATC | 0.17
203 | CATAACCA | 0.071
204 | GCAGACTA | 0.309
205 | TCAATCAA | 0.281
206 | AGCGGATG | -0.0548
207 | CTGACCAG | -0.0138
208 | CTAGTCTC | 0.278
209 | AATAATCG | 0.104
210 | AGTAGTAG | 0.00559
211 | AATTCATA | 0.0256
212 | AAGACTTG | 0.165
213 | GAATCATA | 0.464
214 | CTGGGCTA | -0.161
215 | GACAGTCC | 0.0581
216 | CCGCGGAC | -0.0248
217 | ACTTGACA | 0.0454
218 | CTTACCGA | -0.0159
219 | GGAGACCA | -0.176
